# Assays:
# Test in all cases: DAPPL (digital affinity profiling via proximity ligation, sequencing); 10 mM Tris-HCl pH 7.5, 50 mM NaCl, 1 mM DTT, 4% glycerol, room temperature, 30 min; GST-TFs on glutathione beads, 16-mer random dsDNA library, 0.1% formaldehyde crosslink after washing; high values mean tight binding
# FLI1 = biological target: T1, FLI1 (Homo sapiens, UniProt Q01543 1-452); conditions: protein: recombinant; tags: N-terminal GST; dsDNA, one strand shown
# T1 sequence: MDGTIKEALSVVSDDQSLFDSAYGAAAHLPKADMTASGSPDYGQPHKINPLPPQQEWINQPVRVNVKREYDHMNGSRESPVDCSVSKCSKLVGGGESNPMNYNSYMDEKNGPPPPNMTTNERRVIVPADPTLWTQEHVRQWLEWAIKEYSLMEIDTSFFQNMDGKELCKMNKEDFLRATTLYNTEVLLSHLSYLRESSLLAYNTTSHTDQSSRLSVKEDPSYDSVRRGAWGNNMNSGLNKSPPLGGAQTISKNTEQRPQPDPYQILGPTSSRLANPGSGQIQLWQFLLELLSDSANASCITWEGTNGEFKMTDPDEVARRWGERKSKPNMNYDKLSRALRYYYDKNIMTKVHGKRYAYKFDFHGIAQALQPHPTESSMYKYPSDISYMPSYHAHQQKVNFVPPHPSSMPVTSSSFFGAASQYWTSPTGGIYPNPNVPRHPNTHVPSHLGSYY
# Summary of the method: (§1)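 Sequencing on an Illumina NextSeq500 followed washing, crosslinking with 0.1% formaldehyde, proximity ligation (BsaI/T4 ligase, 1 h, 37 °C) and PCR amplification of pools that had been incubated for 30 min at room temperature with 200 nmole of a random double-stranded 16-mer DNA library in Tris/NaCl/DTT/glycerol buffer. Each pool held DNA-barcoded human transcription factors, expressed in yeast as GST fusions and captured on glutathione beads, plus a tag-only sample. Binding signal is a hexamer's read frequency for a factor divided by its frequency in the tag-only sample.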
# ELK1 = biological target: T2, ELK1 (Homo sapiens, UniProt P19419 1-428); conditions: protein: recombinant; tags: N-terminal GST; dsDNA, one strand shown
# T2 sequence: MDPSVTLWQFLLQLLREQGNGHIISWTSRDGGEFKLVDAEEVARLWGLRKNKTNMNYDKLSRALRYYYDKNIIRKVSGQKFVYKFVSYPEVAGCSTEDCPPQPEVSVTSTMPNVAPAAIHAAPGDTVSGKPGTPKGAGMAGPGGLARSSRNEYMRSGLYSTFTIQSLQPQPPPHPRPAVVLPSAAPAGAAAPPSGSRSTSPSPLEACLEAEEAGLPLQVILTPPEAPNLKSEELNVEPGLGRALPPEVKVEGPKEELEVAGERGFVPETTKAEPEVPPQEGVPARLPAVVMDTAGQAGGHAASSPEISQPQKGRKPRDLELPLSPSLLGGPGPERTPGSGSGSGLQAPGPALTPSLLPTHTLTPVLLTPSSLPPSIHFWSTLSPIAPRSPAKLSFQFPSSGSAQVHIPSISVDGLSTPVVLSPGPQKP
# Summary of the method: as §1
# GABPA = biological target: T3, GABPA (Homo sapiens, UniProt Q06546 1-454); conditions: protein: recombinant; tags: N-terminal GST; dsDNA, one strand shown
# T3 sequence: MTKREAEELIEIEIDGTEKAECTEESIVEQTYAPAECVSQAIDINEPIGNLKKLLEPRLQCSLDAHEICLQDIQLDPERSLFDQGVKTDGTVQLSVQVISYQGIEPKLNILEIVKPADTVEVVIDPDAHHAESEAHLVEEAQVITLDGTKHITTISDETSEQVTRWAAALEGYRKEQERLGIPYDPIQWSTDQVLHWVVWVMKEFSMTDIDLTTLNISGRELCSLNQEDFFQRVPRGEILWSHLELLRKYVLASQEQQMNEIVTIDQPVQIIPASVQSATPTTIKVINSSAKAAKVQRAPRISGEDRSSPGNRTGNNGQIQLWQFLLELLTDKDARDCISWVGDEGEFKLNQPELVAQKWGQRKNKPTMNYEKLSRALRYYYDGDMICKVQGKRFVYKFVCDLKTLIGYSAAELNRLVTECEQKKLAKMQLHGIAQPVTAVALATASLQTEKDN
# Summary of the method: as §1
# ERG = biological target: T4, ERG (Homo sapiens, UniProt P11308 1-479); conditions: protein: recombinant; tags: N-terminal GST; dsDNA, one strand shown
# T4 sequence: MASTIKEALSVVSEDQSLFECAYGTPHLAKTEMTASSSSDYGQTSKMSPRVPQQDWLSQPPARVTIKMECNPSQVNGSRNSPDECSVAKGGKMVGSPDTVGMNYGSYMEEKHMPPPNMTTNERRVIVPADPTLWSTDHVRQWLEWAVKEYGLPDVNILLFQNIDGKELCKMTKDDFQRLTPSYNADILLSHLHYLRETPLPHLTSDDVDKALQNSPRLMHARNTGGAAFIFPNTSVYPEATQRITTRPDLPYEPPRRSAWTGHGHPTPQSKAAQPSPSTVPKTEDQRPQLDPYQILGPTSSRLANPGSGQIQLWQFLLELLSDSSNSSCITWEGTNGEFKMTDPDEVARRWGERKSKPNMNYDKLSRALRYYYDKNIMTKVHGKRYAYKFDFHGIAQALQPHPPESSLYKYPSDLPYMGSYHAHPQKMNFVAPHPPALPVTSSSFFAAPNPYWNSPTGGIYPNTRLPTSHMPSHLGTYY
# Summary of the method: as §1
# ELF1 = ELF1 (Homo sapiens, UniProt P32519 1-619); conditions: protein: recombinant; tags: N-terminal GST; dsDNA, one strand shown
# Summary of the method: as §1
# EHF = biological target: T5, EHF (Homo sapiens, UniProt Q9NZC4 1-300); conditions: protein: recombinant; tags: N-terminal GST; dsDNA, one strand shown
# T5 sequence: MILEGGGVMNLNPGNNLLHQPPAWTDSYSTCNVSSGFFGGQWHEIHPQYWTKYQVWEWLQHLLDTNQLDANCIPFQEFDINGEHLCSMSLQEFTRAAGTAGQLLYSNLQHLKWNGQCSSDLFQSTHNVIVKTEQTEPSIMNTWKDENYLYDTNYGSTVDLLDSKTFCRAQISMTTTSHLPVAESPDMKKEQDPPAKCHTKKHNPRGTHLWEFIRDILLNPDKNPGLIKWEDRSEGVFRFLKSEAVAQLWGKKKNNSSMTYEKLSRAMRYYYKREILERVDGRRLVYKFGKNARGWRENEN
# Summary of the method: as §1
# SPI1 = SPI1 (Homo sapiens, UniProt P17947 1-270); conditions: protein: recombinant; tags: N-terminal GST; dsDNA, one strand shown
# Summary of the method: as §1
# SPIB = SPIB (Homo sapiens, UniProt Q01892 1-262); conditions: protein: recombinant; tags: N-terminal GST; dsDNA, one strand shown
# Summary of the method: as §1
# ELK3 = biological target: T6, ELK3 (Homo sapiens, UniProt P41970 1-407); conditions: protein: recombinant; tags: N-terminal GST; dsDNA, one strand shown
# T6 sequence: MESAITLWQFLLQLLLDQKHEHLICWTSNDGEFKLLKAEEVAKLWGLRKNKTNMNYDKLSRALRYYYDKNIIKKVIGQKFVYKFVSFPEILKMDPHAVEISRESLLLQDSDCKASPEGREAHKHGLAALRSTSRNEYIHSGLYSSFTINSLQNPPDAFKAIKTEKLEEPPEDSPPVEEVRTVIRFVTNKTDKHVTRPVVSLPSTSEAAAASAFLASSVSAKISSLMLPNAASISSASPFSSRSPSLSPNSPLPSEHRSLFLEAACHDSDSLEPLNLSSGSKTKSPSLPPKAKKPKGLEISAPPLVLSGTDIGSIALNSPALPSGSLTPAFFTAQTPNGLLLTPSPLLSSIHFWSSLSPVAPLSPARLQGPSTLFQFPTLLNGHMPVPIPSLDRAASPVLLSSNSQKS
# Summary of the method: as §1
# FEV = biological target: T7, FEV (Homo sapiens, UniProt Q99581 1-238); conditions: protein: recombinant; tags: N-terminal GST; dsDNA, one strand shown
# T7 sequence: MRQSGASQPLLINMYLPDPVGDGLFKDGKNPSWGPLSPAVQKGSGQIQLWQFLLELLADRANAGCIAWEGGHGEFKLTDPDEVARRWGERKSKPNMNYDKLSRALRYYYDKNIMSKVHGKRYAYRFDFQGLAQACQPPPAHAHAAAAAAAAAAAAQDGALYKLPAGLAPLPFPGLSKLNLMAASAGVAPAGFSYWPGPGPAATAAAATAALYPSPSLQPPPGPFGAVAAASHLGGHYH
# Summary of the method: as §1
# ETV5 = ETV5 (Homo sapiens, UniProt P41161 1-510); conditions: protein: recombinant; tags: N-terminal GST; dsDNA, one strand shown
# Summary of the method: as §1
# HSF1 = HSF1 (Homo sapiens, UniProt Q00613 1-529); conditions: protein: recombinant; tags: N-terminal GST; chain copies: 3; dsDNA, one strand shown
# Summary of the method: as §1
# SPIC = biological target: T8, SPIC (Homo sapiens, UniProt Q8N5J4 1-248); conditions: protein: recombinant; tags: N-terminal GST; dsDNA, one strand shown
# T8 sequence: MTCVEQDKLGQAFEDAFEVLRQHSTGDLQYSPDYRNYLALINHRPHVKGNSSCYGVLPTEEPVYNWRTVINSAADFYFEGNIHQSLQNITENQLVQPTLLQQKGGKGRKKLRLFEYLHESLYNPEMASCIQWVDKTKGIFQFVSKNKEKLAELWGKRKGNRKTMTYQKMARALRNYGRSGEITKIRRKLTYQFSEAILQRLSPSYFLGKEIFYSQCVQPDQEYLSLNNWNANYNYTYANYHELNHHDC
# Summary of the method: as §1
# ELF4 = ELF4 (Homo sapiens, UniProt Q99607 1-663); conditions: protein: recombinant; tags: N-terminal GST; dsDNA, one strand shown
# Summary of the method: as §1
# ELK4 = biological target: T9, ELK4 (Homo sapiens, UniProt P28324-2 1-405); conditions: protein: recombinant; tags: N-terminal GST; dsDNA, one strand shown
# T9 sequence: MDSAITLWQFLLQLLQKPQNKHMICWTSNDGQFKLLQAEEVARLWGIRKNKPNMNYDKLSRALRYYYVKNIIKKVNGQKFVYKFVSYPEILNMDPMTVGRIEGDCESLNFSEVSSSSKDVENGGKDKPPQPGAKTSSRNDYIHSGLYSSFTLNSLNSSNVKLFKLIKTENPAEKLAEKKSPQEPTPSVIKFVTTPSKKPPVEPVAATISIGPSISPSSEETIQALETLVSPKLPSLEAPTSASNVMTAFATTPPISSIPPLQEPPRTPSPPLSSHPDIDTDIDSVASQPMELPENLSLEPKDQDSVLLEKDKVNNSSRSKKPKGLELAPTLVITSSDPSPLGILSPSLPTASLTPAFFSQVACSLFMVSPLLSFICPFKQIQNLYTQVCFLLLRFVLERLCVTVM
# Summary of the method: as §1
# ETV2 = biological target: T10, ETV2 (Homo sapiens, UniProt O00321 1-342); conditions: protein: recombinant; tags: N-terminal GST; dsDNA, one strand shown
# T10 sequence: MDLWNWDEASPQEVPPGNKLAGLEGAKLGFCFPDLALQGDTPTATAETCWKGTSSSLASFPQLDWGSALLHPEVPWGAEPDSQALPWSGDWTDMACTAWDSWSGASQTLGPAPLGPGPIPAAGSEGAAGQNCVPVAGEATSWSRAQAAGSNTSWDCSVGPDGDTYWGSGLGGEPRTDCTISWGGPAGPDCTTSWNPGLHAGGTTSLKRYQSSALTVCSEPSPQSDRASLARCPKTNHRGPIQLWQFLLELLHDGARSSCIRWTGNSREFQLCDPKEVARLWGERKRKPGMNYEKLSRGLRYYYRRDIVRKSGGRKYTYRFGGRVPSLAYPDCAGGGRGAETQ
# Summary of the method: as §1
# ELF3 = biological target: T11, ELF3 (Homo sapiens, UniProt P78545 1-371); conditions: protein: recombinant; tags: N-terminal GST; dsDNA, one strand shown
# T11 sequence: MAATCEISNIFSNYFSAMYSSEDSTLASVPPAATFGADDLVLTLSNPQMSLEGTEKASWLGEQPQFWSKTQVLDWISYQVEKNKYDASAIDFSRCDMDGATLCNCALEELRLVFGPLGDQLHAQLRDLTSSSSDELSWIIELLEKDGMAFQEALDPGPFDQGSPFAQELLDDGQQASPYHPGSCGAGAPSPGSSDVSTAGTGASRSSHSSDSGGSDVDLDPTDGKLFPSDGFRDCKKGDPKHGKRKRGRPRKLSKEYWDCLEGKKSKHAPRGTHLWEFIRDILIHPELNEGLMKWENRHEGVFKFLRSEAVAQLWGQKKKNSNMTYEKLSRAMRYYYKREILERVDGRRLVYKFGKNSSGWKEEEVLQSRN
# Summary of the method: as §1
# CRX = CRX (Homo sapiens, UniProt O43186 1-299); conditions: protein: recombinant; tags: N-terminal GST; dsDNA, one strand shown
# Summary of the method: as §1
# ETV1 = ETV1 (Homo sapiens, UniProt P50549 1-477); conditions: protein: recombinant; tags: N-terminal GST; dsDNA, one strand shown
# Summary of the method: as §1
# Sequence of SPIB (Q01892 whole entry): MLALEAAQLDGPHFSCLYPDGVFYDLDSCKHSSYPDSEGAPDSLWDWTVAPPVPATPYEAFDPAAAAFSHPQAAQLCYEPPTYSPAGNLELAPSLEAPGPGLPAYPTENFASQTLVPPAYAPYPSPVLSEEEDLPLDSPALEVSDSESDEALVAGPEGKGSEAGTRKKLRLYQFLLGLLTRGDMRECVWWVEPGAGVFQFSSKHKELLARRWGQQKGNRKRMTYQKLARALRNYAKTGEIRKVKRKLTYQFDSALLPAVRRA
# Sequence of ELF1 (P32519 whole entry): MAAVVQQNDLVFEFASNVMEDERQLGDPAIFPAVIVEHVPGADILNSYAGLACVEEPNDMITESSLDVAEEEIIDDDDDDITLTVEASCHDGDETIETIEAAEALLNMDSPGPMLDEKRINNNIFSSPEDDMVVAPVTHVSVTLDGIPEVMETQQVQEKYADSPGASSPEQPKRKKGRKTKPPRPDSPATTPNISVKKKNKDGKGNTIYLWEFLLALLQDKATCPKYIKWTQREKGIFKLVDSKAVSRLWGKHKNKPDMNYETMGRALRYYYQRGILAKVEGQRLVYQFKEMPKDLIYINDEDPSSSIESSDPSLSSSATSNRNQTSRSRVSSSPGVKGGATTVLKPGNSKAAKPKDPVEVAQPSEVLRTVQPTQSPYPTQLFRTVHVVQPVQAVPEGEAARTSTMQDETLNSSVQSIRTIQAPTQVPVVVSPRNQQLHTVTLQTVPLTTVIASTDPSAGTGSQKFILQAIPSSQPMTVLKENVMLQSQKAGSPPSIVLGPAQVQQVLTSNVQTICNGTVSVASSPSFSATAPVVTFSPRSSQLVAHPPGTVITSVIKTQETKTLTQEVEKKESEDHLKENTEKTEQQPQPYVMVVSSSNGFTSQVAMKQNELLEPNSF
# Sequence of ETV5 (P41161 whole entry): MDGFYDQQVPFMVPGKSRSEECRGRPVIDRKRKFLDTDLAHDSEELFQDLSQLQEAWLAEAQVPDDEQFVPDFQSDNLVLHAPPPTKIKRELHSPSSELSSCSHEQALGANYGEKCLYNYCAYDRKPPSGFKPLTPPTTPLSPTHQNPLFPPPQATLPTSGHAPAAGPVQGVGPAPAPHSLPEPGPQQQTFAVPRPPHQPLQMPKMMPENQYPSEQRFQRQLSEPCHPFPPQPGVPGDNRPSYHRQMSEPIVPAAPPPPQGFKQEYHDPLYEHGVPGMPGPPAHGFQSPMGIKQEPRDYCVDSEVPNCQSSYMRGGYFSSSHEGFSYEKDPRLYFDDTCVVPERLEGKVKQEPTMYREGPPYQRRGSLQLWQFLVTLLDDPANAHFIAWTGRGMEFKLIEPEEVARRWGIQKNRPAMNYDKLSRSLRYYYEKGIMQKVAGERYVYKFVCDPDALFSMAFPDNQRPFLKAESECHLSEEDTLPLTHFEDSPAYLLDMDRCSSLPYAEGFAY
# Sequence of ELF4 (Q99607 whole entry): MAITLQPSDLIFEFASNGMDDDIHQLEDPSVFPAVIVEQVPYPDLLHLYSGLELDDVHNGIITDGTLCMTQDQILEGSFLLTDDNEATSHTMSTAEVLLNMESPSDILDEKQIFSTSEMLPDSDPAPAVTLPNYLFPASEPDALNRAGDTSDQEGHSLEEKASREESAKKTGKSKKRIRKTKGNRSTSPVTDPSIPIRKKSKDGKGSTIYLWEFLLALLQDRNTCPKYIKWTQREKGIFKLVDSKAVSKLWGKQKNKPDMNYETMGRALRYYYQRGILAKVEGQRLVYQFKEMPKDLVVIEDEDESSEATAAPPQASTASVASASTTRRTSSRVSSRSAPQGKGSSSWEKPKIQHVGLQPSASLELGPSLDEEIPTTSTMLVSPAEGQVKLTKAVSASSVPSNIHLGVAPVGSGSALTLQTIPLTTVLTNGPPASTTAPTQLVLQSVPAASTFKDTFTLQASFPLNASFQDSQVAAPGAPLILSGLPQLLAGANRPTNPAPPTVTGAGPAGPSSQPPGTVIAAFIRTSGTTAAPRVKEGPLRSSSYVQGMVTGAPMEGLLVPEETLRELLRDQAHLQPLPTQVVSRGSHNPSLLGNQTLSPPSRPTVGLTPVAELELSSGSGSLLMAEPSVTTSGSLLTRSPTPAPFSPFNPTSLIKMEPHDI
# Sequence of HSF1 (Q00613 whole entry): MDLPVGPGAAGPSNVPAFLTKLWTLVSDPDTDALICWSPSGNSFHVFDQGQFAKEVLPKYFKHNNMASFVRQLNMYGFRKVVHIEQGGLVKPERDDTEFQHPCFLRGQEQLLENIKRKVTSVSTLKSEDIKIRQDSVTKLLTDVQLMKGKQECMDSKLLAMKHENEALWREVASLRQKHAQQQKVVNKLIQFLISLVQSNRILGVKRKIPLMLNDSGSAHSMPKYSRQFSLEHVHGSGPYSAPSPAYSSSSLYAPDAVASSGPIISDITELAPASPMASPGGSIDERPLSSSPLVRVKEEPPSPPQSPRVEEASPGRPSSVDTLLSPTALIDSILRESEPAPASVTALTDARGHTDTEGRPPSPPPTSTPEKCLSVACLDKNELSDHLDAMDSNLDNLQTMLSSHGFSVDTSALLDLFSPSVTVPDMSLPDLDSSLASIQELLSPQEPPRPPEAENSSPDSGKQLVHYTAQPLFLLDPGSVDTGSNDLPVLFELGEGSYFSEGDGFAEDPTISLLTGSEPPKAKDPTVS
# Sequence of ETV1 (P50549 whole entry): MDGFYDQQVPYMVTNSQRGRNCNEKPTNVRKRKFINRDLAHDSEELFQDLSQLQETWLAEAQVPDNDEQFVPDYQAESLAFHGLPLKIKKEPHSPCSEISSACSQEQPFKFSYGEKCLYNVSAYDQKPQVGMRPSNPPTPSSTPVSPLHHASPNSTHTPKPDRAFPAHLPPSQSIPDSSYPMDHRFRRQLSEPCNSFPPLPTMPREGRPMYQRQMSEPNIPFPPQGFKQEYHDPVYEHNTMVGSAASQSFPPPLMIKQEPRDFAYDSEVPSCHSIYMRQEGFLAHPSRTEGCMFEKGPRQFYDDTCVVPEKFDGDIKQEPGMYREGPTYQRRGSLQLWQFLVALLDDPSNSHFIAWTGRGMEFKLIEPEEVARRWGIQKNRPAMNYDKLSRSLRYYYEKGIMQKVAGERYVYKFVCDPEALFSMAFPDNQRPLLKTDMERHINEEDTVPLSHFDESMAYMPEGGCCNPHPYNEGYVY
# Sequence of CRX (O43186 whole entry): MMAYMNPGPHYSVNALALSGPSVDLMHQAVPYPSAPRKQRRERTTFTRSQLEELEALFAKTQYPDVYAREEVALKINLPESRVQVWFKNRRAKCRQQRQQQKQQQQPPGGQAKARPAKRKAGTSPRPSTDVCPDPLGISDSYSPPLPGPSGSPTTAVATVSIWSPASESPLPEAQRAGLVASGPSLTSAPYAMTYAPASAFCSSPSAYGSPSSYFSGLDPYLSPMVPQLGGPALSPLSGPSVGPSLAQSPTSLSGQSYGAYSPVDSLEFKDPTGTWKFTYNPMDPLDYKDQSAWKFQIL
sequence,measurement,setting,value
GTTTTT,binding signal,FLI1,"1.31 fold enrichment (6-mer frequency, TF over GST control)"
same,binding signal,ELK1,"1.19 fold enrichment (6-mer frequency, TF over GST control)"
same,binding signal,GABPA,"1.4 fold enrichment (6-mer frequency, TF over GST control)"
same,binding signal,ERG,"1.17 fold enrichment (6-mer frequency, TF over GST control)"
same,binding signal,ELF1,"1.34 fold enrichment (6-mer frequency, TF over GST control)"
same,binding signal,EHF,"1.38 fold enrichment (6-mer frequency, TF over GST control)"
same,binding signal,SPI1,"1.42 fold enrichment (6-mer frequency, TF over GST control)"
same,binding signal,SPIB,"1.36 fold enrichment (6-mer frequency, TF over GST control)"
same,binding signal,ELK3,"1.51 fold enrichment (6-mer frequency, TF over GST control)"
same,binding signal,FEV,"1.23 fold enrichment (6-mer frequency, TF over GST control)"
same,binding signal,ETV5,"1.31 fold enrichment (6-mer frequency, TF over GST control)"
same,binding signal,HSF1,"1.21 fold enrichment (6-mer frequency, TF over GST control)"
same,binding signal,SPIC,"1.41 fold enrichment (6-mer frequency, TF over GST control)"
same,binding signal,ELF4,"1.33 fold enrichment (6-mer frequency, TF over GST control)"
same,binding signal,ELK4,"1.32 fold enrichment (6-mer frequency, TF over GST control)"
same,binding signal,ETV2,"1.38 fold enrichment (6-mer frequency, TF over GST control)"
same,binding signal,ELF3,"1.29 fold enrichment (6-mer frequency, TF over GST control)"
same,binding signal,CRX,"1.13 fold enrichment (6-mer frequency, TF over GST control)"
same,binding signal,ETV1,"1.24 fold enrichment (6-mer frequency, TF over GST control)"

# Source: PMC7862700, “An all-to-all approach to the identification of sequence-specific readers for epigenetic DNA modifications on cytosine”
